Screens: PubChem BioAssay, National Center for Advancing Translational Sciences (NCATS)
Rows were chosen to be rich in hits. Some 7.6% of all compounds tested hit in one or more screens of this group.
KB-3-1 cytotox = qHTS assay for MDR1-selective chemotherapeutics: Primary screen using the parental adenocarcinoma cell KB-3-1; KB-3-1 viability, CellTiter-Glo ATP luminescence, 72 h; Potency, µM (titrated, usually from 46.1 µM), usual class: cytotoxic; actives 1.4% (n = 400,000); AID 1347075, 2019; also: potency is read from the fitted curve at half-maximal effect; % is scaled to controls: 0 for no effect and ±100 for the full control effect; nearly all actives have a fitted effect of over 60% in size
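Using CellTiter-Glo luminescence, growth of non-resistant KB-3-1 adenocarcinoma cells is assessed 72 h after pin-tool compound addition at 37 °C. Normalized responses across the concentration series yield fitted curves.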
MCF10A rereplic = A quantitative high throughput screen for small molecules that induce DNA re-replication in MCF 10a normal breast cells | Potency, µM (series often up to 46.1 µM), for the others: at the top dose activity, positive = re-replication, actives largely listed as activators | actives 2.9% (n = 350,000) | MCF 10A DNA re-replication, Hoechst nuclear intensity, 48 h; also: potency is read from the fitted curve at half-maximal effect; % of control where 0% means no effect; nearly all actives have a fitted effect of over 50% in size
KCNH2 WT inh = qHTS for Inhibitors of KCHN2 3.1: Wildtype qHTS; AID 720551, 2013; U2OS, BacMam KCNH2, thallium flux FluxOr; hits give low values; actives 0.37% (n = 340,000); activity change, % at 1.84 µM; Voltage-gated inwardly rectifying potassium channel KCNH2 (Homo sapiens), Q12809;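 active = maximum activity change below -70%; inconclusive = maximum activity change between -70% and -50%; inactive = maximum activity change above -50%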; also: % is scaled to controls: 0 for no effect and ±100 for the full control effect
Target sequence (Q12809 whole entry, looked up): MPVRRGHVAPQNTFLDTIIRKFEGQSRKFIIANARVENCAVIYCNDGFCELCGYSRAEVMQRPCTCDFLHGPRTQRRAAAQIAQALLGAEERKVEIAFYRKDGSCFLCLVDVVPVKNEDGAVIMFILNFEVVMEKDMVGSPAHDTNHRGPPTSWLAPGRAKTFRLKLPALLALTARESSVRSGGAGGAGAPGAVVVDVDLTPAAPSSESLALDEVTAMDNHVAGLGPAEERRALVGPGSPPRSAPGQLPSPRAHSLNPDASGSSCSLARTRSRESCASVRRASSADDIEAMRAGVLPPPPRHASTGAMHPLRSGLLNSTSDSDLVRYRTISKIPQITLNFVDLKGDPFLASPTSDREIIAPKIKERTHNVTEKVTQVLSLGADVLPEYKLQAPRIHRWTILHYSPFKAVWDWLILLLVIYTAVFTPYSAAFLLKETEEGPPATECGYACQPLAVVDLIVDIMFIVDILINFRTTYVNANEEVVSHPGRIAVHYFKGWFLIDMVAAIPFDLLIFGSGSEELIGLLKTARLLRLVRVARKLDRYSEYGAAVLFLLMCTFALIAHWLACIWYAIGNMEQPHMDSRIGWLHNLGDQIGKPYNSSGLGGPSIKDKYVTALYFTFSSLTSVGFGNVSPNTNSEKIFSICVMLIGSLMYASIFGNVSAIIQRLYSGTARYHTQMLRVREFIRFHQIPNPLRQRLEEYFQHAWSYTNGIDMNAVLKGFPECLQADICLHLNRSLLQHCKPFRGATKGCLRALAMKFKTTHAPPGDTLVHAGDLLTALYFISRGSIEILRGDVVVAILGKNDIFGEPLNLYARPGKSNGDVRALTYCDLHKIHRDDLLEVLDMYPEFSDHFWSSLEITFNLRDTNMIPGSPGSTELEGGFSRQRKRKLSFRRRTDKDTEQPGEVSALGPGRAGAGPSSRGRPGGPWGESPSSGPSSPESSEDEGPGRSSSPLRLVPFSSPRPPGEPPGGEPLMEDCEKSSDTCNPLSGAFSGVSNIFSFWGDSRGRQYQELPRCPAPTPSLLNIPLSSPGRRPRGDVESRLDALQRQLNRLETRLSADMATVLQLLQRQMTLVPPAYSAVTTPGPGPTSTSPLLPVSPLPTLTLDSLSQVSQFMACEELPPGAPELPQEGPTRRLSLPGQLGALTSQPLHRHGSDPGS
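U2OS cells were transduced with wild-type KCNH2 virus (2.03 x 10^8 / mL) for 4 h at room temperature, then cultured overnight at 37 C. Thallium flux was read with FluxOr dye. Rate constants were normalized to DMSO controls.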
SW480 rereplic = A quantitative high throughput screen for small molecules that induce DNA re-replication in SW480 colon adenocarcinoma cells. SW480 DNA re-replication, Hoechst DNA content imaging, 48 h. actives 1.8% (n = 340,000). Potency, µM (highest dose often 46.1 µM), for inactives: top-dose re-replication activation, usual class: activators; also: potency is read from the fitted curve at half-maximal effect; % of control where 0% means no effect; nearly all actives have a fitted effect of over 55% in size
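Image-based read-out: total Hoechst fluorescence of nuclei (405 nm excitation, 500-530 nm emission), with hits raising the fraction of high-intensity nuclei. SW480 colon cells incubated 48 hr with compounds at 37 C.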
KB-V1 MDR tox = qHTS assay for MDR1-selective chemotherapeutics: Primary screen using the drug-selected MDR subline cells KB-V1. actives 3.4% (n = 400,000). Potency, µM (series often up to 46.1 µM), usual class: cytotoxic. KB-V1 MDR cells viability, CellTiter-Glo, 72 h; also: potency is read from the fitted curve at half-maximal effect; % is scaled to controls: 0 for no effect and ±100 for the full control effect; nearly all actives have a fitted effect of over 60% in size
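qHTS viability screen in drug-selected KB-V1 MDR cells: 72 h compound treatment at 37 degrees C, ATP luminescence end point.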
KCNH2 3.1 block = qHTS for Inhibitors of KCHN2 3.1: Mutant qHTS; activity change, % (tested at about 1.8 µM); Potassium voltage-gated channel subfamily H member 2, brain isoform KCNH2 3.1 (human); actives 0.95% (n = 340,000); U2OS KCNH2 3.1, thallium flux FluxOr; hits give low values;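 active = maximum activity change below -70%; inconclusive = maximum activity change from -70% to -50%; inactive = maximum activity change above -50%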;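 also: thallium influx rate constant from kinetic fluorescence after stimulation buffer; % is scaled to controls: 0 for no effect and ±100 for the full control effect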
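Virally transduced U2OS (3.1 isoform, 4 h infection in dark at RT) → overnight 37 C → FluxOr + Red40 in HBSS/HEPES, 45 min → stimulation buffer, 2 min kinetic read → rate constant vs DMSO controls.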
Starred values were filed as active, the others as inactive; i = inactive; ? = inconclusive; . = not tested or not shown; [ ] = another dose, or the depositor's remark. Unless noted, calls follow the shape of the dose curve; as a rule, active = well fitted curve in the direction sought with a large enough effect; inconclusive = small, poorly fitted or top-dose-only effect, or another doubt; inactive = no such curve, though single readings can be large; an effect the other way counts as inactive or inconclusive.

SMILES	KB-3-1 cytotox	MCF10A rereplic	KCNH2 WT inh	SW480 rereplic	KB-V1 MDR tox	KCNH2 3.1 block
CC(=O)N1CCN(c2nnc(-c3ccc(C)cc3)c3ccccc23)CC1	i	9%	-3	-8%	?	-1
Cc1nn(Cc2ccc(C(=O)Nc3ccc(C(=O)OC(C)C)cc3)o2)c(C)c1Cl	i	?	9	-1%	23µM*	-10
CCN(CC)CCn1c(NS(=O)(=O)c2ccc(C)cc2)nc2ccccc21	i	7%	70	-6%	21µM*	-8
COc1ccc(C(CC(=O)O)c2ccc3c(c2)OCO3)cc1 (stereo unspecified)	i	0%	8	?	i	10
CSc1nsc(/C=C/Nc2ccc(C(=O)O)cc2)c1C#N	i	5.2µM*	-2	?	i	-23
CCc1ccc2oc(-c3cc(NC(=O)c4cccnc4)cc(C)c3O)nc2c1	i	.	.	.	?	.
COc1ccc(CN(CC2CCCO2)C(=O)CN2C(=O)COc3ccccc32)cc1OC (stereo unspecified)	i	8%	1	-5%	i	-5
Cc1c(S(=O)(=O)N(C)C2CCCCC2)c(=O)n(C)c(=O)n1C	i	-2%	0	?	i	-2
CCN(CC)C(=O)C1CCCc2c1[nH]c1ccc(Cl)cc21 (stereo unspecified)	6.5µM*	-7%	4	-8%	i	-11
O=C(Nc1ccncc1)c1ccc(NS(=O)(=O)c2cccc(F)c2)cc1	?	?	-4	-6%	?	1
CCCCC(O)(c1ccc(CC)cc1)C(CN1CCOCC1)c1ccccc1 (stereo unspecified)	16µM*	?	7	?	i	-7
O=C(O)c1ccc2c(=O)n3cc(C(=O)c4ccccc4O)cc(Cl)c3nc2c1	i	?	-10	?	i	8
Nc1c(C(=O)c2ccccc2)oc2ccccc12	i	13µM*	40	?	i	3
CCc1nccn1S(=O)(=O)c1ccc2ccc(C)cc2c1	i	-1%	7	-2%	i	-71*
Cn1cc(C(=O)Nc2ccccn2)c(=O)c2ccccc21	i	-1%	-22	-6%	i	30
O=C(NCC1CCCO1)c1ccccc1OCc1ccc(Cl)cc1 (stereo unspecified)	i	7%	5	3%	3.7µM*	-13
CCOC(=O)C1(Cc2ccc(OC)cc2)CCN(C(=O)CCc2cccnc2)CC1	i	-2%	i	0%	?	-15
O=C1OCCN1CCNCc1cn(-c2ccc(F)cc2)nc1-c1ccccc1Cl	i	-20%	-150*	-1%[1.84 µM]	i	-7
COc1ccc(Cl)cc1NC(=O)CN1C(=O)NC(Cc2c[nH]c3ccccc23)C1=O (stereo unspecified)	?	4%	13	12%	21µM*	1
COc1cc(/C=N/NC(=O)c2ccc(-c3ccccc3)cc2)cc(OC)c1OC	i	21%	1	9.2µM*	i	-2
Nc1[nH]c(N=NC(=O)c2ccccc2O)c2ccccc12	?	?	7	?	21µM*	-3
N#Cc1ccc(CSc2nnc(-c3ccccc3)n2Cc2ccco2)cc1	i	?	-15	-1%	3.7µM*	-10
Cc1ccc2[nH]cc(/C=C/c3cc[n+](C)cc3)c2c1	0.92µM*	?	-8	8.2µM*	i	2
Cc1ccc(S(=O)(=O)Nn2cnnc2)cc1	i	-1%	-10	-14%	i	22
COc1cc(NC(=O)c2ccc(Br)cc2)c(OC)cc1NC(=O)c1ccccc1	i	?	3	-2%	i	-15
SMILES	KB-3-1 cytotox	MCF10A rereplic	KCNH2 WT inh	SW480 rereplic	KB-V1 MDR tox	KCNH2 3.1 block
CC(C)C[C@H](NC(=O)c1nc[nH]c1C(=O)N1CCN(C(=O)OC(C)(C)C)CC1)C(=O)OC(C)(C)C	5.8µM*	?	11	16µM*	i	12
CCNS(=O)(=O)c1ccc(CCC(=O)N2CCc3ccccc3C2)cc1	i	20%	-11	13%	i	-7
CCOc1ccccc1NC(=S)Nc1ncccc1C	18µM*	18µM*	-8	?	21µM*	7
Oc1cc2cc(-c3csc(-c4ccc(F)cc4)n3)ccc2[nH]1	i	.	.	.	i	.
Cc1cc(C[n+]2ncsc2N)c2ncccc2c1	i	14%	0	4%	i	-9
CCSc1nnc(NC(=O)c2cccc(OCc3c(C)noc3C)c2)s1	i	?	2	6%	i	-11
O=C(Cc1cccs1)Nc1nc2c(s1)CCCC2	?	?	-1	5%	12µM*	-12
CCCn1nc(NC(=O)c2cccs2)c2cc3ccccc3nc21	i	5.8µM*	14	15µM*	?	9
CCN1CCN(c2oc(/C=C/c3ccccc3)nc2C#N)CC1	i	23µM*	1	?	i	-32
Cc1cc(C)c(NS(=O)(=O)c2cc(-c3cnc(C4CC4)o3)ccc2C)c(C)c1	i	.	.	.	i	.
Nc1cc(Cl)ccc1N1CCCCCC1	i	-2%	3	-4%	i	5
CC1=NN(c2ccc(Br)cc2)C(=O)/C1=C/c1ccc(-c2ccccc2C(=O)O)o1	i	23µM*	-8	14%	i	-12
Cc1c(C(=O)NCc2ccc(Cl)c(Cl)c2)sc(=O)n1Cc1cccc(F)c1	i	.	.	.	?	.
CN(C(=O)c1nn(C)c2c1CSc1ccccc1-2)c1ccc(F)cc1	i	15%	-15	-4%	i	-1
CCC(C)NC(=O)c1ccc2nc(-c3cccs3)c(-c3cccs3)nc2c1 (stereo unspecified)	10µM*	.	.	.	i	.
